In PubChem BioAssay (NCI):
Compounds without any hit were thinned out: in the full panel of roughly 83,000, 20% have a hit.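 How to read the values: 0–100, growth inhibition (40 = 60% inhibited); 0, no net growth; -100 to 0, cell death (-40 = 40% of starting cells died; -100 = all dead).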 Values without a mark were called inactive. Calls of active or inactive are those of the source. Rule for the calls: active = growth percent below 10; inactive = the rest.

How the values were obtained:
Assay in all cases: NCI-60 one-dose screen, 48 h (100 = growth as untreated, 0 = no growth, -100 = all killed)
[1] = test system: NCI-H522 lung; settings: 10 µM unless noted
[2] = test system: COLO 205 colon; settings: 10 µM
[3] = test system: MALME-3M melanoma; settings: 10 µM unless noted
[4] = test system: SNB-19 CNS; settings: 10 µM unless noted
[5] = test system: LOX IMVI melanoma; settings: 10 µM unless noted
[6] = test system: EKVX NSCLC; settings: 10 µM unless noted
[7] = test system: SN12C renal; settings: 10 µM unless noted
[8] = test system: TK-10 renal; settings: 10 µM unless noted
[9] = test system: CCRF-CEM leukemia; settings: 10 µM unless noted
[10] = test system: IGROV1 ovarian; settings: 10 µM
[11] = test system: BT-549 breast; settings: 10 µM
[12] = test system: HCC-2998 colon; settings: 10 µM unless noted
[13] = test system: SF-295 CNS; settings: 10 µM unless noted
[14] = test system: SK-MEL-28 melanoma; settings: 10 µM unless noted
[15] = test system: CAKI-1 renal; settings: 10 µM unless noted
[16] = test system: SR leukemia; settings: 10 µM
[17] = test system: OVCAR-4 ovarian; settings: 10 µM unless noted
[18] = test system: RPMI-8226 leukemia; settings: 10 µM unless noted

| Structure (SMILES) | growth [1] | growth [2] | growth [3] | growth [4] | growth [5] | growth [6] | growth [7] | growth [8] | growth [9] | growth [10] | growth [11] | growth [12] | growth [13] | growth [14] | growth [15] | growth [16] | growth [17] | growth [18] |
| --- | --- | --- | --- | --- | --- | --- | --- | --- | --- | --- | --- | --- | --- | --- | --- | --- | --- | --- |
| CN1C(=O)NC(=O)C(N=Nc2ccc(Cl)cc2)C1=O (stereo not given) | 81.3% | 137% | 134% | 106% | 102% | 96.3% | 103% | 101% | 106% | 129% | 80.3% | 90.6% | – | – | – | – | – | – |
| c1cnc2c(c1)ccc1ncccc12 | 93.8% | 110% | 118% | 95.7% | 106% | 94.2% | 95.3% | 114% | 95.6% | – | 106% | 119% | 115% | 205% | 91.7% | 110% | 109% | – |
| CCC(CC)(c1ccccc1)C(OC(N)=O)c1ccccc1 (stereo not given) | 78.6% | 86.7% | – | – | 77.8% | – | 81.8% | – | 88.9% | – | – | – | 71.9% | 85.4% | 60.7% | – | 83.7% | – |
| O=C1NC(=O)C(CN2C(=O)C3(c4ccccc42)[C@H](Cl)C(=O)N3c2ccccc2)C(=O)N1 (stereo not given in full) | 51.4% | 102% | 95.4% | 88.6% | 50.2% | 79.3% | 97.4% | 121% | 54.4% | – | 72.3% | 83.9% | 91.5% | 76.8% | 85.7% | 15.2% | 97.6% | 63.1% |
| CCCCn1cc(C(=O)/C(C#N)=C/c2cc3ccccc3nc2Cl)c2cc(OC)ccc21 | 99.6% | 104% | 88.6% | 90.3% | 74% | 93.9% | 79.2% | 101% | 33.4% | 61.2% | – | 96.8% | 95.9% | 107% | 75% | -12% (active) | 95.5% | – |
| C[C@]12CC[C@H](OC3OC(O)C(O)C(O)C3O)C=C1CCC1C2CC[C@]2(C)[C@@H](c3ccc(=O)oc3)CC[C@]12O (stereo not given in full) | -61.4% (active) | -85.1% (active) | -47.6% (active) | – | -84.4% (active) | -86.6% (active) | -37.7% (active) | -80.6% (active) | -33.8% (active) | -12.1% (active) | -92.3% (active) | -90.4% (active) | -77.7% (active) | -82.9% (active) | -62.6% (active) | -42.7% (active) | -41.9% (active) | -20.5% (active) |
| CC[C@@H](C)/C=C(C)/C=C/C(=O)c1c(O)c(-c2ccc(O)cc2)cn(O)c1=O | 21.9% | 85.2% | -7% (active) | 13.6% | 3.82% (active) | -0.798% (active) | 13.6% | 11.6% | 9.47% (active) | 5.54% (active) | 18% | 36.4% | -28.7% (active) | 34.7% | -54.9% (active) | – | – | – |
| Cc1ccccc1O | 99% | 105% | 115% | 107% | 91.5% | 111% | 105% | 115% | 103% | 102% | 102% | 99.4% | 135% | 111% | 96.2% | 128% | 101% | 108% |
| O=C1NC(=S)NC(=O)C1=Cc1ccccc1 | 117% | 103% | 132% | 107% | 85.1% | 111% | 106% | 182% | – | 119% | – | 106% | 97.9% | 122% | 95% | – | 114% | 130% |
| C[C@]12CCC(=O)CC1CC[C@@H]1C2CC[C@@]2(C)C1CC[C@@H]2OC(=O)CC[Se][Se]CCC(=O)O[C@H]1CCC2[C@@H]3CCC4CC(=O)CC[C@]4(C)C3CC[C@@]21C (stereo not given in full) | 88.3% | 122% | 94.2% | 76.7% | 80.8% | 31.9% | 103% | 77.4% | 100% | 97.3% | 96.8% | 108% | 96.7% | 98.9% | 84.6% | – | 83.2% | 93.6% |
| CC1(C)N=C(N)N=C(N)N1c1cccc(C(=O)Nc2cccc(S(=O)(=O)F)c2)c1 | 99.8% | 120% | 88.9% | – | 99.7% | – | 101% | 108% | 97.5% | 105% | 107% | 98.5% | 84.9% | 103% | 98.8% | 104% | 100% | 95.5% |
| CC1=C(SCCC(=O)OCC(=O)NCCC[Te]c2ccccc2)C(=O)c2ccccc2C1=O | -6.75% (active) | 47.6% | -7.94% (active) | – | -12.6% (active) | -3.84% (active) | 7.58% (active) | 18.9% | 2.25% (active) | -35.5% (active) | – | 10.1% | -35.6% (active) | -11.4% (active) | 27.4% | – | 87.4% | -8.41% (active) |
| COc1ccc(/C=C\c2cc(OC)c(OC)c(OC)c2)cc1N/C=C\C(=O)c1c[nH]c2ccccc12 | -9.96% (active) | -65.6% (active) | 57.8% | 38.6% | – | – | 26.1% | 60.1% | – | 21.8% | 6.79% (active) | 21.4% | -11.8% (active) | – | – | 2.48% (active) | – | 19.5% |
| CN1CC2CCC(C1)C2=O | 92.1% | 106% | 79.2% | 105% | 98.1% | – | 99.8% | 93% | 94.4% | 93.8% | 88.8% | 114% | – | 113% | 91.7% | 82.7% | 103% | 98.9% |
| CC(C)C1c2ccc(O)cc2Oc2nc(N)c(C#N)c(N)c21 (stereo not given) | 86.4% | 109% | – | 101% | – | – | 103% | – | 94.8% | 111% | – | – | 107% | 117% | 93.5% | 97.1% | 101% | – |
| ClCCN(CCCl)c1nc(Cl)c(C2CC(c3ccccc3)=NN2c2ccccc2)s1 (stereo not given) | 75.1% | 95.3% | 113% | – | 85.3% | 89.5% | 90.4% | 108% | 88.9% | 107% | 99.3% | 110% | 98.6% | 98.6% | 81.4% | 88.4% | – | – |
| CC(=O)C1C(=O)N(C)C(=O)N(C)C1=O | 105% | 114% | 114% | – | 107% | – | 104% | 109% | 97.2% | – | 106% | 112% | – | 106% | 102% | 96.5% | 105% | 99.7% |
| Cc1cc(C)nc(C)c1.[Cl][Hg][Cl] | 3.42% (active) | 123% | 92.8% | – | 80.2% | – | – | 108% | – | – | – | 114% | 94.9% | 94% | 96.4% | – | 103% | 98.9% |
| S=P(NC1CCCCC1)(N1CC1)N1CC1 | 106% | 179% | 106% | 113% | 96.5% | 102% | 98.1% | 116% | – | 97.3% | 120% | 131% | 110% | – | 95.1% | – | 100% | 76.7% |
| COC(C)(C)CCC[C@H](C)C/C=C/C(C)=C/C(=O)OC(C)C | 69.1% | 107% | 85.9% | – | 92.9% | 78.1% | – | 96.5% | 78% | 99.7% | 103% | 101% | 98.2% | 101% | 85.4% | – | 90% | 62.9% |
| CCCCNCCc1ccccn1 | 86.9% | 117% | 101% | 113% | 97.1% | 120% | 112% | 96.8% | 92.4% | 116% | 98.2% | 114% | 100% | 104% | 97% | 101% | 106% | 90.2% |
